Assay results: PubChem BioAssay
Calls of active or inactive are those of the source. Unless noted, the rule behind the calls is not given here.

What was measured:
[1] = compounds binding Alexa647 anti-His antibody – biochemical, small-molecule microarray, 635 nm fluorescence, artefact control for SMM control protein annotation, primary screen (AID 1128); conditions: higher = more signal;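 note: score merges feature fluorescence with signal-to-noise for each printed compound spot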
[2] = tested on: Human papillomavirus type 1a E7 protein (residues 1-88); assay: HPV1a E7 small-molecule binders, primary screen, biochemical, small-molecule microarray, residues 1-88, 635 nm (AID 1129); conditions: small-molecule microarray binding, fluorescence 635 nm; higher = more signal
[3] = molecular target: Focal adhesion kinase 1 (Homo sapiens) (UniProt Q05397); assay: PTK2 protein binding on printed compound slides – biochemical, small-molecule microarray, 635/667 nm fluorescence, BSA, DTT, primary screen (AID 1130); conditions: 635 nm fluorescence, higher = more signal;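 note: composite of spot emission at 667 nm and signal to noise over triplicate slides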
[4] = tested on: Fibrinogen (Alexa647-labelled); assay: Alexa647-fibrinogen binding to printed small molecules – biochemical, small-molecule microarray, 635/667 nm fluorescence, artefact control for SMM control-protein annotation, profiling panel (AID 1131); conditions: fibrinogen-A647 binding fluorescence, higher = more signal;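 note: z-score merges 667 nm fluorescence with per-spot signal-to-noise over triplicate slides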
[5] = molecular target: Follistatin (Homo sapiens) (UniProt P19883); assay: FST protein binding to printed compounds – biochemical, small-molecule microarray, 635/667 nm fluorescence, primary screen (AID 1132); conditions: 635 nm fluorescence, higher = more signal
[6] = molecular target: Fibroblast growth factor 2 (Homo sapiens) (UniProt P09038); assay: basic fibroblast growth factor binding to printed compounds – biochemical, small-molecule microarray, 635/667 nm fluorescence, primary screen (AID 1133); conditions: FGF2, fluorescence 635/667, higher = more signal
[7] = JC-1 mitochondrial potential readout, lung cancer cells – cell-based, A549, JC-1 fluorescence, basal, 24 h, 100 nL, profiling panel (AID 1138); conditions: higher = more signal;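 note: A549 lung adenocarcinoma cells under basal conditions with no added stimulus; test concentration not given here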
[8] = tested on: Lefty1; assay: Lefty1 protein binding to printed compounds – biochemical, small-molecule microarray, 635/667 nm fluorescence, primary screen (AID 1139); conditions: fluorescence 635/667, higher = more signal
[9] = tested on: wheat germ agglutinin (Triticum aestivum), Alexa647-labelled; assay: Alexa647-WGA lectin binding to printed small molecules – biochemical, small-molecule microarray, 635/667 nm fluorescence, artefact control for SMM control-protein annotation, profiling panel (AID 1140); conditions: WGA-A647 binding, 635 nm fluorescence, higher = more signal;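 note: score merges 667 nm feature emission with signal to noise over triplicate slides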
[10] = molecular target: Luciferin 4-monooxygenase (Photinus pyralis) (UniProt P08659); assay: inhibition of purified Photinus pyralis luciferase – biochemical, luminescence, purified enzyme, 2006 set, primary screen (AID 1141); conditions: purified firefly luciferase, SteadyGlo luminescence, 30 min; higher = more signal, called active from +8 up or from −8 down;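 note: cell-free assay with purified firefly luciferase at 100 ng per well in PBS; test concentration not given here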
[11] = tested on: Wnt5a (protein binding on small-molecule microarray); assay: small molecules binding Wnt5a protein – biophysical, small-molecule microarray, 635/667 nm fluorescence, primary screen (AID 1142); conditions: 635 nm fluorescence, higher = more signal;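 note: fluorescence read at 667 nm with signal to noise per printed feature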
[12] = ATP-based viability of Huh7 replicon cells – cell-based, CellTiter-Glo luminescence, basal, 48 h, cytotoxicity control for HCV replication inhibitor project, primary screen (AID 1143); conditions: higher = more signal, called active from +8 up or from −8 down;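 note: Huh7 hepatoma cells carrying a hepatitis C replication reporter with no stimulus; test concentration not given here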
[13] = Pseudomonas biofilm growth suppression – PAO1 strain, BacTiter-Glo luminescence, LB-PBS, primary screen (AID 1144); conditions: P. aeruginosa PAO1 biofilm, 12 h, higher = more signal
[14] = basal CRE-LacZ reporter activity in PC12 – cell-based, unstimulated, primary screen (AID 1145); conditions: no forskolin, luminescence, 4.5 h, higher = more signal, called active from +8 up or from −8 down
[15] = forskolin-driven CRE-LacZ activity in PC12 – cell-based, CRE-LacZ reporter, forskolin-stimulated, primary screen (AID 1146); conditions: luminescence, 4.5 h, higher = more signal, called active from +8 up or from −8 down;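 note: PC12 cells with 6xCRE LacZ reporter stimulated by forskolin 10 µM; beta-galactosidase reporter signal reflecting CREB driven transcription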
[16] = molecular target: Streptavidin (Streptomyces avidinii) (UniProt P22629); assay: compounds binding control protein streptavidin – biophysical, small-molecule microarray, 635/667 nm fluorescence, artefact control for SMM compound annotation, primary screen (AID 1147); conditions: higher = more signal;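 note: signal reflects streptavidin binding to arrayed compounds as a control protein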
[17] = probe aInhba binding on compound microarray – biochemical, small-molecule microarray, 635/667 nm fluorescence, primary screen (AID 1148); conditions: higher = more signal;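 note: score merges 667nm spot fluorescence with signal-to-noise for antibody binding to printed compounds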
[18] = molecular target: Torsin-1A (Homo sapiens) (UniProt O14656); assay: TOR1A wild-type binding on microarray – cell lysate, small-molecule microarray, lysate, 635/667 nm, primary screen (AID 1149); conditions: COS7 hTOR1A-WT lysate, 635 nm fluorescence, higher = more signal
[19] = molecular target: Torsin-1A (Homo sapiens) (UniProt O14656); assay: torsin A mutant lysate binding on microarrays – cell lysate, small-molecule microarray, COS7 lysate, 635/667 nm fluorescence, primary screen (AID 1150); conditions: COS7 hTOR1A mutant lysate, 635 nm fluorescence, higher = more signal;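 note: score pools 667 nm emission and signal to noise measuring lysate protein binding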
[20] = tested on: Sonic hedgehog protein (Shh); assay: Sonic hedgehog microarray binding compounds – biochemical, small-molecule microarray, 635/667 nm fluorescence, primary screen (AID 1151); conditions: 635 nm fluorescence, higher = more signal;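 note: Shh protein binding to compounds spotted on small-molecule microarray slides; score combines spot fluorescence intensity with signal-to-noise across triplicate slides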

Torsin-1A (Homo sapiens), sequence (O14656 whole entry, looked up): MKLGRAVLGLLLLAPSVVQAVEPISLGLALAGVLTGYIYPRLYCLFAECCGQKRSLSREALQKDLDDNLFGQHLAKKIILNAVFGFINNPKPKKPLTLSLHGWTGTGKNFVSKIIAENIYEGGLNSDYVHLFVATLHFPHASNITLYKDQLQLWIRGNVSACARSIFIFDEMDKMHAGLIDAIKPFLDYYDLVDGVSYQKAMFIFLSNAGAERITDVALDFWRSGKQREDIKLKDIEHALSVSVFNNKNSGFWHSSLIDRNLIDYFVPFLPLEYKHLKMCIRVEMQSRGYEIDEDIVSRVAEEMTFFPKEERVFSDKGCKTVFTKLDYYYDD
Follistatin (Homo sapiens), sequence (P19883 whole entry, looked up): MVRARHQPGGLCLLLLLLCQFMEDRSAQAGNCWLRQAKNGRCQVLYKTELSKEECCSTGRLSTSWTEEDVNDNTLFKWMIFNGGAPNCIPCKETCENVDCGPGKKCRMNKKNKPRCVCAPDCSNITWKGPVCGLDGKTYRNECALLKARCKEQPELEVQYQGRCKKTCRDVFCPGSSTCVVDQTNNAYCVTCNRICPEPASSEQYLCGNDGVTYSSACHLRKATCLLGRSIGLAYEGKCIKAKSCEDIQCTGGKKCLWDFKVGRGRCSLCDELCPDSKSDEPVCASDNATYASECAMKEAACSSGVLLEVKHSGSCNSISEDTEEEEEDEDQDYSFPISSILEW
Fibroblast growth factor 2 (Homo sapiens), sequence (P09038 whole entry, looked up): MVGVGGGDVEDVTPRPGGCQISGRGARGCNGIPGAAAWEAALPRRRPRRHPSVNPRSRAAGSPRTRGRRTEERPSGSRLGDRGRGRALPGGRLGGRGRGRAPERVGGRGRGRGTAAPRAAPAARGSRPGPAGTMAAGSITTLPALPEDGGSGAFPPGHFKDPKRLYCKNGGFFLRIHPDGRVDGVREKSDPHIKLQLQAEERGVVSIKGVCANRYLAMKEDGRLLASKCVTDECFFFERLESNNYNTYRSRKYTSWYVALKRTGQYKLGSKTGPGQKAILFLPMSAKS
Focal adhesion kinase 1 (Homo sapiens), sequence (Q05397 whole entry, looked up): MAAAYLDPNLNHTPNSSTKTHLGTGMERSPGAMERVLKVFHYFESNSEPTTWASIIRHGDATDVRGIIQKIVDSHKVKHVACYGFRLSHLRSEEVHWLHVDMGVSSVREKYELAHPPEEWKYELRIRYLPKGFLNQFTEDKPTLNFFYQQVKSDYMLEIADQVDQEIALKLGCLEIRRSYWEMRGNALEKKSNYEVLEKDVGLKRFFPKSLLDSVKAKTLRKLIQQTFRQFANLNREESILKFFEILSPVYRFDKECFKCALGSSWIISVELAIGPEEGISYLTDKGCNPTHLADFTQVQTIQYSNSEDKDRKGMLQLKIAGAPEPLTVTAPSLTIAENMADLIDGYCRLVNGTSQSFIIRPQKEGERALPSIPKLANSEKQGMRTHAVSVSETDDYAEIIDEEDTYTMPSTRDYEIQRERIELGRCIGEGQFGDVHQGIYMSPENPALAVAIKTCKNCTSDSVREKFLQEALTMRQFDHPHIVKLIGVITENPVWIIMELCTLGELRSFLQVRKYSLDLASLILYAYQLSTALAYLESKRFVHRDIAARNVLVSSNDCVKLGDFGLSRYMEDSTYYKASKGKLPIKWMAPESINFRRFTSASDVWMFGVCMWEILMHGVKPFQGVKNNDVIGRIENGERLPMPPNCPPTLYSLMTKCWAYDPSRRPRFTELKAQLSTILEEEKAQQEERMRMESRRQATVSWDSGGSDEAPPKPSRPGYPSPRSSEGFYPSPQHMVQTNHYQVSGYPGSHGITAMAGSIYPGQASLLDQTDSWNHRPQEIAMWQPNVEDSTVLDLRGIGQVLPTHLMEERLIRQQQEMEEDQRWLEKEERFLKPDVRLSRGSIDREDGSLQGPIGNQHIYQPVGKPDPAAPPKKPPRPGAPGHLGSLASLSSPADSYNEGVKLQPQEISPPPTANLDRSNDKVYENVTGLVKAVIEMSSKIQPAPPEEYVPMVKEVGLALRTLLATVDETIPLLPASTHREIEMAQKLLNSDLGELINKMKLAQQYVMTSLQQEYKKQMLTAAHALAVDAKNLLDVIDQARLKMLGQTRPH
Streptavidin (Streptomyces avidinii), sequence (P22629 whole entry, looked up): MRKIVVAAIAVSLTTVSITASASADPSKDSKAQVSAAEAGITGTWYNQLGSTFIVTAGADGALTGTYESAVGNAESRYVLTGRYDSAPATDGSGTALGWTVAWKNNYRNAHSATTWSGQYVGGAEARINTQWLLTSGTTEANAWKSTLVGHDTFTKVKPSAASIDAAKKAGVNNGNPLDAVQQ
Luciferin 4-monooxygenase (Photinus pyralis), sequence (P08659 whole entry, looked up): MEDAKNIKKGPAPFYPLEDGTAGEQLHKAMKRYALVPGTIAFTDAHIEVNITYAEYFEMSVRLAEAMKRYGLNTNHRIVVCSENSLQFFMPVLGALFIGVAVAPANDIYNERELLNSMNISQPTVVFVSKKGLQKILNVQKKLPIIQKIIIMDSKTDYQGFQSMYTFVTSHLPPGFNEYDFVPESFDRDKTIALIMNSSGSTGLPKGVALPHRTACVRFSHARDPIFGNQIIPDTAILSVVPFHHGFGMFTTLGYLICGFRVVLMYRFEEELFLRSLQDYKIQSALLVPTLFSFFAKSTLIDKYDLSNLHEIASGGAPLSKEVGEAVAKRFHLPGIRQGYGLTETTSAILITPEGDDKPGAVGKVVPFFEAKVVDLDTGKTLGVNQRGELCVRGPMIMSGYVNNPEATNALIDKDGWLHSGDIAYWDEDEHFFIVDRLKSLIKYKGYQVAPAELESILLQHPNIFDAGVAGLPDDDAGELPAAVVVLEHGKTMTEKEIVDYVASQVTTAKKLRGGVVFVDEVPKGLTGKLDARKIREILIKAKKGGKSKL

Row | Structure (SMILES) | composite z-score [1] | composite z-score [2] | composite z-score [3] | composite z-score [4] | composite z-score [5] | composite z-score [6] | z-score [7] | composite z-score [8] | composite z-score [9] | z-score [10] | composite z-score [11] | z-score [12] | z-score [13] | z-score [14] | z-score [15] | composite z-score [16] | composite z-score [17] | composite z-score [18] | composite z-score [19] | composite z-score [20]
1 | C=C[C@H](C)[C@@H](O)c1ccc(O)c2ccccc12 | 1.25 | -0.655 | -0.432 | -0.407 | 1.05 | 0.944 | -0.401 | 0.246 | 0.545 | -0.322 (inactive) | -0.302 | -0.276 (inactive) | -0.501 (inactive) | -0.869 (inactive) | 1.63 (inactive) | -0.785 | -0.0471 | -0.378 | -0.0127 | 1.38
2 | C=C(CCCC)/C(=C/C[C@H](OC(C)=O)c1ccc(CO)o1)c1cnc2ccccc2c1 | 0.867 | 1.18 | -0.0622 | 0.713 | 1.27 | 1.18 | -0.566 | 1.29 | 1.18 | -1.88 (inactive) | 0.465 | 0.665 (inactive) | -1.22 (inactive) | 0.0563 (inactive) | 1.65 (inactive) | 1.25 | 0.0278 | 0.749 | 1.08 | 1.89
3 | C=CCNC(=O)[C@@H]1[C@H]2C(=O)O[C@H](c3ccccc3)[C@H](c3ccccc3)N2[C@H](c2ccc(O)cc2)[C@@]12C(=O)N(C(=O)OCCOC)c1ccccc12 | 1.92 | 1.21 | 0.419 | 0.945 | 0.714 | -0.145 | -0.595 | 0.522 | 0.795 | -0.355 (inactive) | 0.0795 | -4.99 (inactive) | -0.848 (inactive) | 1.04 (inactive) | -0.0406 (inactive) | 1.56 | -0.0375 | 0.677 | 0.76 | 0.951
4 | Cc1ccc([C@H]2[C@H](C(=O)O)[C@H](Sc3ccccc3)[C@@H](C(C)C)N2S(=O)(=O)c2ccc(C)cc2)cc1 | 0.229 | 1.19 | 0.344 | 0.996 | 0.744 | -0.228 | -1.31 | 0.127 | 0.798 | 0.426 (inactive) | 0.378 | -2.04 (inactive) | 0.766 (inactive) | -0.676 (inactive) | -0.728 (inactive) | 0.93 | -0.231 | 0.495 | 0.612 | -0.861
5 | NC(=O)NCC#Cc1ccc2c(c1)[C@]1(C(=O)N2)[C@H](C(=O)NC[C@H](O)c2ccccc2)[C@H]2C(=O)O[C@H](c3ccccc3)[C@H](c3ccccc3)N2[C@@H]1c1ccc(O)cc1 | 0.489 | 1.17 | 0.58 | 0.673 | 1.17 | 1.21 | -2.34 | 0.595 | 1.09 | -0.0138 (inactive) | 0.545 | 0.525 (inactive) | -0.846 (inactive) | -0.465 (inactive) | -0.467 (inactive) | 1.34 | 0.529 | 0.325 | 0.816 | 1.02
6 | COCCOC(=O)N1C(=O)[C@@]2(c3cc(C#CCC(C(=O)OC)C(=O)OC)ccc31)[C@H](c1ccccc1OCCO)N1[C@H](c3ccccc3)[C@H](c3ccccc3)OC(=O)[C@H]1[C@@H]2C(=O)N1CCc2cc(OC)c(OC)cc2C1 | 0.89 | 1.19 | 1.33 | 0.938 | 1.41 | 1.49 | -0.978 | 1.47 | 0.784 | -0.882 (inactive) | -0.184 | -3.42 (inactive) | -1.52 (inactive) | -1.42 (inactive) | -1.16 (inactive) | 0.226 | -0.0774 | 0.298 | 0.619 | 1.88
7 | [N-]=[N+]=NCc1ccccc1[C@@H]1OC(c2ccc(OCCCO)cc2)=N[C@]1(Cc1ccccc1)C(=O)N1CCCCC1 | 2.4 | 1.2 | 0.0473 | 0.39 | 1.41 | 1.55 | 2.06 | -0.0101 | 0.903 | -1.22 (inactive) | 0.663 | -3.77 (inactive) | -0.641 (inactive) | 1.56 (inactive) | -0.546 (inactive) | 0.466 | 0.288 | -0.451 | -0.271 | 0.0721
8 | COCC1=C2[C@@H](CCc3ccccc3)OB(O)C[C@@H]2[C@@H]2C(=O)N(Cc3ccccc3)C(=O)[C@@H]2C1 | -0.0926 | -0.147 | -0.138 | 1 | 0.193 | -0.0119 | 0.092 | 0.261 | 0.397 | -0.683 (inactive) | 0.278 | 0.0597 (inactive) | 1.07 (inactive) | 0.663 (inactive) | -0.0777 (inactive) | 0.0569 | -0.152 | -0.427 | 0.0316 | 0.333
9 | O=C1C[C@@](C(=O)NC2CC2)(c2ccc([N+](=O)[O-])cc2)[C@@H](c2ccc(CO)cc2)N1CC12CC3CC(CC(C3)C1)C2 | 0.294 | 0.831 | 0.473 | 0.934 | 1.21 | 0.0882 | 0.0799 | 0.427 | 0.553 | 1.12 (inactive) | 0.382 | -4.42 (inactive) | -0.752 (inactive) | -0.529 (inactive) | -1.12 (inactive) | 0.465 | -0.0736 | 0.477 | -0.176 | 0.777
10 | CC(C)CNC(=O)[C@@]1(c2ccc([N+](=O)[O-])cc2)CC(=O)N(CC23CC4CC(CC(C4)C2)C3)[C@@H]1c1ccc(CO)cc1 | 0.943 | 0.662 | 0.24 | -0.0362 | 0.946 | 1.1 | 2.5 | 0.0651 | 0.358 | -1.61 (inactive) | 0.239 | -4.7 (inactive) | 0.677 (inactive) | -0.0888 (inactive) | -1.32 (inactive) | -0.256 | -0.0442 | 1.16 | 0.395 | 1.04
